Among the data in PubChem BioAssay (NCI) are growth inhibition values, retold here.

The nature of the assay: NCI Yeast Anticancer Drug Screen. Data for the rad18 strain (AID 177). Particulars: S. cerevisiae rad18 mutant growth inhibition, stronger effect = higher value. On the procedure: Growth inhibition of yeast strains with defined genetic alterations is measured as a screen for potential anti-cancer activity. Selected strains with alterations in DNA damage repair or cell cycle control were exposed to compounds and growth inhibition was measured relative to vehicle treated controls. The strain used in this assay is rad18

This is part of a sample that, as a whole, favours compounds with a hit. Of some 79,000 tested, about 15% had one in any assay. Unmarked numbers belong to inactive results. Active and inactive are the calls of the source. Cut-off read from the data, not from the text of the source: active = growth inhibition above about 70%; inactive = the rest.

For `O=C(c1cc(Br)ccc1O)c1cc(Br)ccc1O`, the growth inhibition reads like this: (at 1.2 µM) 32%; (at 3.7 µM) 89% (active); (at 11.0 µM) 99% (active); (at 33.0 µM) 99% (active); (at 100.0 µM) 99% (active).
Regarding `CSC(=S)Nc1cccc(C)n1`, the growth inhibition (at 1.2 µM) was -20%; the growth inhibition (at 3.7 µM) was -15%; the growth inhibition (at 11.0 µM) is -22%; the growth inhibition (at 33.0 µM) was 9%; the growth inhibition (at 100.0 µM) was 69%.
Regarding `Clc1ccccc1C1OC1c1ccccc1Cl` (stereo not given), the growth inhibition is, setting by setting: (at 1.2 µM) -59%; (at 3.7 µM) -48%; (at 11.0 µM) -64%; (at 33.0 µM) -48%; (at 100.0 µM) 2%.
For the compound `CCCCCCCCCCCCCCCCCCN(C)CC(COP(=O)([O-])OCC[N+](C)(C)C)OC` (stereo not given), the growth inhibition was -6% (at 1.2 µM); 11% (at 3.7 µM); 98% (active) (at 11.0 µM); 98% (active) (at 33.0 µM); 98% (active) (at 100.0 µM).
On to `Cc1cc(CO)c(O)c(CNCc2cc(C)cc(CO)c2O)c1`, for which the growth inhibition was 1% (at 1.2 µM); -6% (at 3.7 µM); -4% (at 11.0 µM); 4% (at 33.0 µM); 98% (active) (at 100.0 µM).
Take `CC(C)OC(=O)Oc1ccccc1OC(=O)OC(C)C`: the growth inhibition runs as follows: (at 1.2 µM) -3%; (at 3.7 µM) 1%; (at 11.0 µM) 0%; (at 33.0 µM) -3%; (at 100.0 µM) 0%.
On to `CC(=O)OCCOCNC(=S)N/N=C(\C)c1cnccn1`, for which the growth inhibition is 7% (at 1.2 µM); -5% (at 3.7 µM); 13% (at 11.0 µM); 32% (at 33.0 µM); 82% (active) (at 100.0 µM).
For `CCN(CC)CCNc1ccc([N+](=O)[O-])c2nc3ccc(OC)cc3c(N)c12`, in that order: 1%, 4%, 7%, 23% and 86% (active).
